Screens (PubChem BioAssay)
FECH inh: inhibitors of human ferrochelatase, primary screen, biochemical, purified FECH, Ni-mesoporphyrin absorbance; calls only at 10 µM (by protocol); Ni-mesoporphyrin absorbance 550 nm; 3.3% of 20,000 active; Ferrochelatase, mitochondrial (Homo sapiens), P22830;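 active means enzyme reaction rate more than 3 SD below the solvent-only control wells on the same plate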;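 further: lower slope than DMSO wells means FECH inhibition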
Target sequence (P22830 whole entry, looked up): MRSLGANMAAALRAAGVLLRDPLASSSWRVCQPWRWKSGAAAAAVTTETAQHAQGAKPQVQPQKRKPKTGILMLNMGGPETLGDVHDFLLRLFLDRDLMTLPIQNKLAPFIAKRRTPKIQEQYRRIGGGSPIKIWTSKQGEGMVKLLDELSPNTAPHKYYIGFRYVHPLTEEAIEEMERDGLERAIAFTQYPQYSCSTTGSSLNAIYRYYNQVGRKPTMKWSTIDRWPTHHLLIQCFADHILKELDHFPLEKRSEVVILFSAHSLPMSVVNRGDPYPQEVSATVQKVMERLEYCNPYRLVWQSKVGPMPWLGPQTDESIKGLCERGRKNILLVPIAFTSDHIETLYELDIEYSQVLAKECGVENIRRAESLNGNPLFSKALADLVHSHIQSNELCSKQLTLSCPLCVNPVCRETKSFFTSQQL
Active calls of the source: *; i = inactive; + = active, no number. Many of the other results were omitted from the sample, so hits are more common in it than they were.

SMILES | FECH inh
Cc1ccc(-c2cc(C(=O)NCCc3ccc(S(N)(=O)=O)cc3)no2)cc1 | i
Cc1cc(C)n2nc(CN(C(=O)c3ccccc3C)c3ccccc3)nc2n1 | i
CCc1ccc(NC(=O)CN2CCCN(Cc3ccc(Cl)cc3)S2(=O)=O)cc1 | i
Cc1cccc(NC(=O)CN2CCN(Cc3ccc(F)cc3Cl)S2(=O)=O)c1 | +
COCCNc1nc(Nc2ccc(OC)cc2)c2cnn(-c3ccccc3)c2n1 | i
COCc1nc2cccnc2n1C1CCN(S(=O)(=O)c2ccccc2)CC1 | i
CCc1ccc(NCc2nc3nc4c(c(=O)n3[nH]2)CCC4)cc1 | +
CCN1C(SCC(=O)Nc2cc(Cl)ccc2OC)=NS(=O)(=O)c2ccccc21 | i
CC(=O)NCC1=CCCN(CCn2cccc2)C1 | i
Cc1ccccc1-c1ccc(-c2nccn2CCC(N)=O)cc1 | i
COc1ccccc1N1CCN(C(=O)CCc2nc(-c3cc4ccc(C)cc4[nH]c3=O)no2)CC1 | +
CCOc1ccccc1CN(C(=O)c1cn(CC)c2nc(C)ccc2c1=O)C1CC1 | i
COc1ccc(-c2cc3n(n2)CCC(=O)N3Cc2ccc(C(=O)Nc3ccccc3OC)cc2)cc1 | i
COc1ccc(S(=O)(=O)NCc2nc3cccnc3n2Cc2ccccc2Cl)cc1 | i
Clc1ccccc1CNc1ncnc2oc3c(c12)CCCC3 | +
c1cnc2c(-c3ccc(Cn4ccnc4)cn3)cccc2c1 | i
COc1cccc(NC(=O)c2nc3ccccc3n(C)c2=O)c1 | i
CN1CC(=O)N(CC(=O)Nc2cccc(-c3ccno3)c2)c2ccccc2C1=O | i
CO[C@H]1CN(C(=O)c2cccc3c2OCC3)CC[C@H]1N | i
C=CCN(Cc1ccc(SC)cc1)C(=O)[C@@H]1C[C@@H](O)CN1 | i
Cc1nnnn1-c1ccc(Cc2n[nH]c(Cc3ccccc3)n2)cc1 | +
Cc1ncc(-c2c(-c3ccccc3)ncn2CCc2cccs2)[nH]1 | +
Cc1ccc(-c2nc3cccnc3n2CCNS(C)(=O)=O)cc1 | i
Cc1cccc(NCc2cc(=O)n3[nH]c(NCc4ccccc4)nc3n2)c1C | i
Cc1ccc(C(=O)N2CCc3c(c(C(=O)NCc4ccccc4)nn3C)C2)cc1 | +
SMILES | FECH inh
CN(C(=O)c1nc2ccccc2c(=O)[nH]1)C1Cc2ccccc2C1 | i
CC1CCN(C(=O)Cn2c(=O)n(CC3CCC(C(=O)NC(C)C)CC3)c(=O)c3sccc32)CC1 (stereo not drawn) | i
Cc1cc(CC(C)n2cnc(-c3ccccc3)c2-c2cnn3cccnc23)n[nH]1 (stereo not drawn) | i
O=S(=O)(NCc1nc2cccnc2n1Cc1ccc(Cl)cc1)c1ccc(Cl)cc1 | i
O=C(Nc1cccc(F)c1)C(=O)N1CCO[C@@H]2CCCC[C@H]21 | i
O=C(Nc1ccccc1)N1CCC(n2cnc3cccnc32)CC1 | +
Cc1nnc(SCCCN2Cc3ncccc3C2=O)s1 | i
COc1ccc(CNc2nc3nc(CNc4cccc(Cl)c4)cc(=O)n3[nH]2)cc1 | i
CCN(CCO)c1nc(Nc2ccc(Cl)cc2)c2cnn(-c3ccccc3)c2n1 | i
CCc1ccc2c(c1)-c1ccccc1S(=O)(=O)N2CC(=O)Nc1ccc2c(c1)OCO2 | i
Cc1ccc(-c2nnc(-c3nc(Nc4cccc(C)c4)c4ccccc4n3)o2)cc1 | i
COc1ccc(CCNc2ncnc3oc4c(c23)CCCC4)c(OC)c1 | i
Cc1ccc2[nH]c(CCCNC(=O)[C@@H]3C[C@H](N)CN3C)nc2c1C | i
CN(Cc1cccc(C(=O)Nc2nccn2C)c1)Cc1cc(C2CC2)n[nH]1 | i
CCc1noc(CN(CC)C(=O)C(C)n2cnc3ccccc32)n1 (stereo not drawn) | +
Cc1cc(CC(=O)N2CCC3(CC2)CNC(=O)C3)ccc1F | i
COc1cccc(C(=O)N(Cc2nc3nc(C)cc(C)n3n2)c2cccc(C)c2)c1 | i
COc1cc(NCCC(=O)NC2CCCCC2)ncn1 | i
CSCC[C@H](NC(C)=O)C(=O)Nc1cnc2n1CCCC2 | i
COc1ccc(-c2cc(C(=O)Nc3ccc(C)cc3C)[nH]n2)cc1S(N)(=O)=O | i
CCc1c(C)nc2ncnn2c1Sc1ccc(NC(=O)NCCc2ccccc2)cc1 | +
CCc1cc(Sc2ccc(NC(=O)Nc3ccc(C)cc3)cc2)n2nc(C)nc2n1 | i
Cc1cc(N(C)C)nc(N2CCN(S(=O)(=O)c3cc(C)c(C)cc3C)CC2)n1 | i
CSc1nc(Nc2cccc(C(F)(F)F)c2)c(C#N)c(-c2ccc(C)cc2)n1 | i
c1cncc(-c2nc(CCNC3CCSC3)cs2)c1 (stereo not drawn) | i
SMILES | FECH inh
CN1CC(=O)N(CC(=O)NCc2ccc(F)cc2)c2ccccc2C1=O | i
Cc1ccc(NC(=O)CN2CCN(Cc3ccc(F)cc3Cl)S2(=O)=O)c(Cl)c1 | i
CCCc1nc2nc[nH]n2c(=O)c1NC(=O)Nc1ccccc1 | i
O=c1cc(CN2CCc3ccccc3C2)nc2nc(NCc3ccc(Cl)cc3)[nH]n12 | +
CCOc1ccc(NC(=O)CN2CCCN(Cc3ccc(Cl)cc3)S2(=O)=O)cc1 | +
CCc1nc(C)cc(N(C)Cc2cc(-c3cccnc3)no2)n1 | i
O=C(Nc1ccc(Br)cc1F)N1CCN(Cc2nc3cccnc3n2-c2cccc(F)c2)CC1 | i
CC(C)c1cc(=O)n2[nH]c(CNc3ccc(Br)cc3)nc2n1 | +
Cc1nc2ncnn2c(Sc2ccccc2NC(=O)c2ccc(Cl)cc2)c1C | i
Cc1ccc(C2=CC(c3c(F)cccc3Cl)n3nc(NC(=O)c4ccc(Cl)cc4)nc3N2)cc1 (stereo not drawn) | i
O=c1cc(CN2CCCCC2)nc2nc(NCc3ccc(F)cc3)[nH]n12 | i
O=C(CN1CCN(Cc2ccccc2)S1(=O)=O)Nc1cccc(Cl)c1 | i
O=C(Nc1ccc2nc(CCc3ccccc3)[nH]c2c1)C1CCN(S(=O)(=O)N2CCOCC2)CC1 | i
Cc1ccnc(NCCNC2CCN(C(=O)C3CCCO3)CC2)c1 (stereo not drawn) | i
COc1cc(OC)cc(C(=O)Nc2cc(C)nn2-c2ncnc3c2cnn3-c2ccc(C)cc2C)c1 | i
CCOc1ccc(-c2c(Nc3ccccc3)oc3c2c(=O)n(C)c(=O)n3C)cc1 | i
Fc1ccccc1CC1CCN(Cc2cnc(NCC3CCCO3)nc2)CC1 (stereo not drawn) | i
CCCc1cc(=O)n2[nH]c(CNc3cc(Cl)ccc3OC)nc2n1 | i
O=C(CN1CCN(Cc2ccc(F)cc2Cl)S1(=O)=O)Nc1cccc(F)c1 | i
O=C(NCc1cc(-c2ccco2)on1)c1cccc(CC2CCNCC2)c1 | i
Cc1onc(-c2c(Cl)cccc2Cl)c1CN1CCOC(C(F)(F)F)C1 (stereo not drawn) | i
CCc1ccc(S(=O)(=O)NCCn2c(-c3ccc(C)cc3)nc3cccnc32)cc1 | i
COc1ccc(N2C(=O)CCS2(=O)=O)cc1S(=O)(=O)NCc1ccc(C)cc1 | i
O=C(c1cn[nH]n1)N1CCCOC(Cn2cccn2)C1 (stereo not drawn) | i
